# About 83,000 compounds went through this panel and 20% of them were active in at least one assay; those are over-represented in the sample as a whole.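 Activity criterion: percent growth below 10, measured after cells in 96-well plates were exposed to a single compound concentration for 48 hours.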 A number with no mark means an inactive call. Active and inactive are the calls of the source.
# What was measured:
# Test in all cases: NCI-60 one-dose screen, 48 h (100 = growth as untreated, 0 = no growth, -100 = all killed)
# Conditions in all cases: 10 µM unless noted
# SR leukemia = system: SR leukemia
# RPMI-8226 leukemia = system: RPMI-8226 leukemia
# OVCAR-8 ovarian = system: OVCAR-8 ovarian
# OVCAR-5 ovarian = system: OVCAR-5 ovarian
# OVCAR-4 ovarian = system: OVCAR-4 ovarian
# IGROV1 ovarian = system: IGROV1 ovarian
# OVCAR-3 ovarian = system: OVCAR-3 ovarian
# HS 578T breast = system: HS 578T breast
# NCI/ADR-RES ovarian = system: NCI/ADR-RES ovarian
# BT-549 breast = system: BT-549 breast
# MDA-MB-435 melanoma = system: MDA-MB-435 melanoma
# SW-620 colon = system: SW-620 colon
# MCF7 breast = system: MCF7 breast
# HCT-116 colon = system: HCT-116 colon
# HCC-2998 colon = system: HCC-2998 colon
# KM12 colon = system: KM12 colon
# SK-OV-3 ovarian = system: SK-OV-3 ovarian
# T-47D breast = system: T-47D breast
Structure (SMILES),growth (SR leukemia),growth (RPMI-8226 leukemia),growth (OVCAR-8 ovarian),growth (OVCAR-5 ovarian),growth (OVCAR-4 ovarian),growth (IGROV1 ovarian),growth (OVCAR-3 ovarian),growth (HS 578T breast),growth (NCI/ADR-RES ovarian),growth (BT-549 breast),growth (MDA-MB-435 melanoma),growth (SW-620 colon),growth (MCF7 breast),growth (HCT-116 colon),growth (HCC-2998 colon),growth (KM12 colon),growth (SK-OV-3 ovarian),growth (T-47D breast)
CCN1C(=O)N(CC)C2Nn3c(s/c(=C4\C(=O)N(C5CCCC5)c5ccccc54)c3=O)=NC21 (centres undefined),34.8%,54.1%,60.2%,77.5%,55.7%,67.3%,40.8%,62%,10.9%,79.3%,-15.9% (active),53.9%,45.7%,19.8%,91.8%,23.8%,–,–
O=C(CCCn1c2c(sc3ccccc32)c(=O)n2nnc(-c3ccccc3)c12)NCCc1cnc[nH]1,55.2%,-4.25% (active),-50.6% (active),-82.1% (active),-92.5% (active),–,-49.7% (active),23.4%,21.2%,72.2%,-95.1% (active),-84.5% (active),-100% (active),-100% (active),25.7%,-63% (active),5.51% (active),-25.4% (active)
COc1ccc(/C=C/c2nc(N3CCOCC3)c3nc(Cl)c(Cl)cc3n2)cc1OC,83.3%,98.7%,99%,109%,108%,–,–,113%,99.4%,99.9%,99.8%,109%,111%,89.3%,103%,93.9%,105%,88.2%
C#CCN1C(=O)/C(=c2\sc3n(c2=O)C2C(NN=3)N(CC)C(=O)N2CC)c2ccccc21 (centres undefined),10.1%,18.6%,25.4%,33.5%,47.5%,27.6%,-13.6% (active),-5.36% (active),-4.94% (active),39.7%,-63.2% (active),24.3%,23.3%,4.43% (active),-1.47% (active),14.1%,–,–
C=C1C(=O)O[C@H]2[C@H]1CC/C(COC(=O)NCCc1ccc(Br)cc1)=C\CC[C@@]1(C)O[C@@H]21,-4.11% (active),2.82% (active),7.1% (active),39.6%,30%,–,-71.8% (active),22.9%,58.4%,-9.87% (active),23.9%,-55.6% (active),4.4% (active),-72.1% (active),71.1%,55.4%,97.2%,-21% (active)
CCCCCC/C=C\CCCCCCCCOc1ccc(CCOP(=O)(O)OCC[N+](C)(C)C)cc1,50.7%,23.8%,80.9%,90.3%,86.1%,42.6%,74.8%,89.5%,100%,91.2%,100%,93.2%,79.2%,50.2%,89.2%,59.3%,–,–
CCCn1c(=S)sc2c(Cl)nc(C)nc21,123%,99.1%,105%,109%,85.5%,–,88.6%,36.8%,106%,42.9%,104%,102%,46.7%,104%,111%,104%,90.5%,104%
Cc1oc2ncnc(Nc3ccccc3)c2c1C(=O)NCCO,52.2%,94.8%,113%,93.2%,103%,–,102%,90.5%,102%,90.1%,102%,–,98.6%,99.3%,103%,95.2%,100%,99.4%
COc1cccc2cc(-c3cc4ccccc4[nH]3)/c(=N/C(=S)Nc3ccccc3)oc12,104%,131%,66.2%,89.6%,40.7%,58.1%,80.5%,25.1%,51.4%,95.2%,87.9%,74.1%,79.5%,59.6%,82.6%,88.3%,–,–
CCCCCCCCCCCCCCCCCCOc1cccc(CCOP(=O)(O)OCC[N+](C)(C)C)c1,58.6%,86.9%,95%,101%,91.4%,39%,86.9%,93.1%,94.1%,92.5%,93.6%,94.3%,88.8%,70%,82.5%,50.1%,–,–
COc1ccc(/C=C/c2cc(N3CCOCC3)c3cc(F)c(F)cc3n2)cc1OC,16.2%,43.2%,28.6%,65.5%,35.8%,–,–,74.7%,4.66% (active),45.2%,51%,45.8%,22.1%,24.5%,29%,33.3%,55.5%,37.9%
C=C1C(=O)O[C@H]2[C@H]1CC/C(COC(=O)NCc1cc(OC)c(OC)c(OC)c1)=C\CC[C@@]1(C)O[C@@H]21,4.5% (active),43.6%,43.9%,85%,60.5%,–,–,71.5%,110%,55.1%,–,15.6%,17%,18.7%,101%,92%,101%,34%
CSc1nc(-c2cc3ccccc3o2)cc(-c2ccc(Cl)cc2)c1C#N,82.6%,26.6%,28.7%,93.7%,-57.5% (active),–,37.7%,76%,64.3%,115%,111%,71.1%,14%,58.8%,85.6%,40.4%,-21.3% (active),24.7%
C=C1C(=O)O[C@H]2[C@H]1CC/C(COC(=O)NCc1ccc(OC)cc1)=C\CC[C@@]1(C)O[C@@H]21,-1.29% (active),25.8%,21.5%,78.2%,41.2%,–,5.71% (active),59.2%,86.9%,29.7%,46.9%,–,15.2%,-48.7% (active),83.5%,73.8%,84.8%,17.5%
O=C1NCC(c2cc3ccccc3[nH]c2=O)Nc2ccccc21 (centres undefined),100%,106%,103%,91.2%,104%,–,111%,99.4%,111%,96.3%,107%,102%,103%,92.6%,104%,103%,89.9%,91%
